Experimental data from the supplement of paper PMC10849652.
Targets with a hit are over-represented here; the source holds about 7,900 in all. About 0.6% of all pairs of compound and target were hits. A number with no mark means an inactive call.

Assays:
Test in all cases: log2 fold change, soluble protein after heating vs DMSO (PISA); higher = thermal stabilisation; K562 cells, 10 uM, 30 min; active = over 0.2 and 3.5 SD of the protein, either way, in both replicates (recomputed)
[1] = compound: COC1=CC=C(C=C1)CN2C=CC3=C2C=C(C=C3)C(=O)NO
Procedure, shortened: (§1)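 Quantification of soluble protein used TMTpro 16plex LC-MS/MS, with channel sums equalised. Samples were the supernatant after 21,000xg for 90 min of pooled aliquots from K562 cells (2×10^6 cells/mL) treated with 10 μM compound for 30 min, heated for 3 min over 48°C-58°C, and extracted in PBS with 0.5% NP-40 at 4°C. Values, from duplicates, describe thermal stability against control samples on a log2 fold-change scale.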

filanesib = compound: CON(C)C(=O)N1N=C(c2cc(F)ccc2F)S[C@@]1(CCCN)c1ccccc1 [filanesib]
Procedure, shortened: as §1

zotarolimus = compound: CO[C@H]1C[C@@H]2CC[C@@H](C)[C@@](O)(O2)C(=O)C(=O)N2CCCC[C@H]2C(=O)O[C@H]([C@H](C)C[C@@H]2CC[C@H](n3cnnn3)[C@H](OC)C2)CC(=O)[C@H](C)/C=C(\C)[C@@H](O)[C@@H](OC)C(=O)[C@H](C)C[C@H](C)/C=C/C=C/C=C/1C [zotarolimus]
Procedure, shortened: as §1

idasanutlin = compound: COc1cc(C(=O)O)ccc1NC(=O)[C@@H]1N[C@@H](CC(C)(C)C)[C@](C#N)(c2ccc(Cl)cc2F)[C@H]1c1cccc(Cl)c1F [idasanutlin]
Procedure, shortened: as §1

alisertib = compound: COc1cc(Nc2ncc3c(n2)-c2ccc(Cl)cc2C(c2c(F)cccc2OC)=NC3)ccc1C(=O)O [alisertib]
Procedure, shortened: as §1

[2] = compound: COc1cc2nc(-c3cc(F)ccc3O)nc(N[C@@H]3CNC[C@H]3C(C)(C)O)c2cc1OC
Procedure, shortened: as §1

gefitinib = compound: COc1cc2ncnc(Nc3ccc(F)c(Cl)c3)c2cc1OCCCN1CCOCC1 [gefitinib]
Procedure, shortened: as §1

[3] = compound: COc1cccc2cc(-c3nc([C@H]4CC[C@H](C(=O)O)CC4)n4ncnc(N)c34)[nH]c12
Procedure, shortened: as §1

lapatinib = compound: CS(=O)(=O)CCNCc1ccc(-c2ccc3ncnc(Nc4ccc(OCc5cccc(F)c5)c(Cl)c4)c3c2)o1 [lapatinib]
Procedure, shortened: as §1

pictilisib = compound: CS(=O)(=O)N1CCN(Cc2cc3nc(-c4cccc5[nH]ncc45)nc(N4CCOCC4)c3s2)CC1 [pictilisib]
Procedure, shortened: as §1

UniProt Q5JTH9, sequence (Q5JTH9 whole entry, looked up): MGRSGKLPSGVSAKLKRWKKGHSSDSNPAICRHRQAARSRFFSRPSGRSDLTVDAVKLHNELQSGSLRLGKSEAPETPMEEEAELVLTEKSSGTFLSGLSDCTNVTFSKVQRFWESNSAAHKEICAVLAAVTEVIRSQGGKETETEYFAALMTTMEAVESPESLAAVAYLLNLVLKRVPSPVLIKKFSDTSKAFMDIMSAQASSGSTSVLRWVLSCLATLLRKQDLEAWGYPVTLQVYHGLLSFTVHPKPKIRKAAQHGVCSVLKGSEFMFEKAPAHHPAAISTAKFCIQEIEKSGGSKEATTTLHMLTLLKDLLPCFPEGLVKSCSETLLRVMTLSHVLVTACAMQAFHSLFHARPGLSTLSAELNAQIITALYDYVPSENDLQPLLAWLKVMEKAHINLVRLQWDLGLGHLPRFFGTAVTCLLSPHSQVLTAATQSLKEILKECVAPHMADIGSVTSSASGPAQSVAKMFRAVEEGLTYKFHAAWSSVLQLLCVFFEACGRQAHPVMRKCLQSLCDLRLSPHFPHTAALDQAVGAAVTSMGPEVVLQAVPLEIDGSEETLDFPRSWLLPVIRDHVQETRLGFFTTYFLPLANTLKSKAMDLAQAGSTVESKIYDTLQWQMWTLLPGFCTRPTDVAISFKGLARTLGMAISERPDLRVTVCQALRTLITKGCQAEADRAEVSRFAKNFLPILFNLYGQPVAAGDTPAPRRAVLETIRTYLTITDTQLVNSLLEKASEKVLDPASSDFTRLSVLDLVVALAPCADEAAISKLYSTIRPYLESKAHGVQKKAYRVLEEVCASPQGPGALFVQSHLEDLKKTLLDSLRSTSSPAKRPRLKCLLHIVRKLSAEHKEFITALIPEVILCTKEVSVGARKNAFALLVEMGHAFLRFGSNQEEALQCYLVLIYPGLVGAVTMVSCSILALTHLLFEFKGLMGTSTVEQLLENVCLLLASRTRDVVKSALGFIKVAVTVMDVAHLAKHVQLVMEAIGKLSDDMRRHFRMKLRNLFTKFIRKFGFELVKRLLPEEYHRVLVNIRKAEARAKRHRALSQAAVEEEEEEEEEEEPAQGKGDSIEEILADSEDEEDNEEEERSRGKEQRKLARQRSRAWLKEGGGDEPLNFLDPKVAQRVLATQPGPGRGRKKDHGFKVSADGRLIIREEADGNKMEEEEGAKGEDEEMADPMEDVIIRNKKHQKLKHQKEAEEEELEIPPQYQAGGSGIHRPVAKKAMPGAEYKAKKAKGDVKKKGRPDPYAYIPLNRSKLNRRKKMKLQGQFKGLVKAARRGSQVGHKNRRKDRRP
UniProt O94885, sequence (O94885 whole entry, looked up): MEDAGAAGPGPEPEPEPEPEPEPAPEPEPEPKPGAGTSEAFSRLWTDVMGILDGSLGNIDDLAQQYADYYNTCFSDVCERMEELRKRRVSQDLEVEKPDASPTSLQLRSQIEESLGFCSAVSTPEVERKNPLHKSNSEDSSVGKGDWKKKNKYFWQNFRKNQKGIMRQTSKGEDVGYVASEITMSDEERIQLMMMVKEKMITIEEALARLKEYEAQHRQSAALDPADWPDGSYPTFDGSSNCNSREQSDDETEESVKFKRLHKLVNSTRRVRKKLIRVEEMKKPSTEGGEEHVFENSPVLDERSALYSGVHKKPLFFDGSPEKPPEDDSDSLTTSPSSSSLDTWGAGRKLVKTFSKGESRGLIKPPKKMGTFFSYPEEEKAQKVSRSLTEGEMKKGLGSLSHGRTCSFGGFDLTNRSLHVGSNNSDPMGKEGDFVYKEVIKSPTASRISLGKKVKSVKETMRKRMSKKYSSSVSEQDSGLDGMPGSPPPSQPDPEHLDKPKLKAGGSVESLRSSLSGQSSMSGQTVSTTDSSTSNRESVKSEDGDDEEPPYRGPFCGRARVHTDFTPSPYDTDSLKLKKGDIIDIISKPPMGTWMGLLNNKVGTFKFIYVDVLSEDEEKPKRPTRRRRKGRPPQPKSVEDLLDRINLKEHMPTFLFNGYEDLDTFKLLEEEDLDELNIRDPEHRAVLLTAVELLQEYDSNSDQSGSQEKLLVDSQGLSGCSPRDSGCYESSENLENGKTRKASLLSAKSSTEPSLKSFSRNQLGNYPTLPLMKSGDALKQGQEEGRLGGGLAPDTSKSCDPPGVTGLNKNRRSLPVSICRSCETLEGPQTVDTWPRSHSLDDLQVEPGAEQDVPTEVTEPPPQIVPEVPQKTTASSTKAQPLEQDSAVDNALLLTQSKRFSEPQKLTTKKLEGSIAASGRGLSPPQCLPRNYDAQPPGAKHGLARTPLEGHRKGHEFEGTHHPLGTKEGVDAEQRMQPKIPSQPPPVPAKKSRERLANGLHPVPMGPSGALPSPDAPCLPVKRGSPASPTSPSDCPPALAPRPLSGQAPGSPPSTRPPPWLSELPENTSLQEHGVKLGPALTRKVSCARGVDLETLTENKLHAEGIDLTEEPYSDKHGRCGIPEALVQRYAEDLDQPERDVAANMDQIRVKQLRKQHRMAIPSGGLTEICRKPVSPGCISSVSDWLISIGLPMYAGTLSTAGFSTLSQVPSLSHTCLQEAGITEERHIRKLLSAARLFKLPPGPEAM
UniProt Q9NW64, sequence (Q9NW64 whole entry, looked up): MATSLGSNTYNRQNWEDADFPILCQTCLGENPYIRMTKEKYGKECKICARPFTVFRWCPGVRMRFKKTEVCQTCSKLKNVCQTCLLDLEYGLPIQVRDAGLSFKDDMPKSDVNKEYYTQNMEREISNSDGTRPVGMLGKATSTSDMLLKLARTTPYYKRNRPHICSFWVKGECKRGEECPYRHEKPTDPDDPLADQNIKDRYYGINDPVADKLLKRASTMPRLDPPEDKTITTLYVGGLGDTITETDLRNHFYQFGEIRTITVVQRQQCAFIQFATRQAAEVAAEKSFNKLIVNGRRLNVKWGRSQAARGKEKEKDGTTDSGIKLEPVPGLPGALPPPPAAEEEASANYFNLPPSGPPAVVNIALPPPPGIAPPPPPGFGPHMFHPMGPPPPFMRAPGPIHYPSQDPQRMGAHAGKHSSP
UniProt Q8WWV3, sequence (Q8WWV3 whole entry, looked up): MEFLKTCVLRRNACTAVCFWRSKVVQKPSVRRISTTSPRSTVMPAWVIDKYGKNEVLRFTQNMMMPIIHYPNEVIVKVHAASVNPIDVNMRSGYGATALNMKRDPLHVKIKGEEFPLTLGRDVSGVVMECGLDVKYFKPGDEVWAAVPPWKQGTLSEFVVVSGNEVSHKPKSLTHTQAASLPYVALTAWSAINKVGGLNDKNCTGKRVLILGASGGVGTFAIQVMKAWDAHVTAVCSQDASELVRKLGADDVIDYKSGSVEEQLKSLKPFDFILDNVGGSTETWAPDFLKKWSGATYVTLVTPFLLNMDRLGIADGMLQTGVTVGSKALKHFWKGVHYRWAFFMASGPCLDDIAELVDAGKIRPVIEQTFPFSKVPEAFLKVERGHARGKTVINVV
UniProt Q99643, sequence (Q99643 whole entry, looked up): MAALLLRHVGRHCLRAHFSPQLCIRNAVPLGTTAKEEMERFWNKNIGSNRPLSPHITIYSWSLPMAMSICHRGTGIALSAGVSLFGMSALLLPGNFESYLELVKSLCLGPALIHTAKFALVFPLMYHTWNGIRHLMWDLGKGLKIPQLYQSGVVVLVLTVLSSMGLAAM
UniProt Q6NT16, sequence (Q6NT16 whole entry, looked up): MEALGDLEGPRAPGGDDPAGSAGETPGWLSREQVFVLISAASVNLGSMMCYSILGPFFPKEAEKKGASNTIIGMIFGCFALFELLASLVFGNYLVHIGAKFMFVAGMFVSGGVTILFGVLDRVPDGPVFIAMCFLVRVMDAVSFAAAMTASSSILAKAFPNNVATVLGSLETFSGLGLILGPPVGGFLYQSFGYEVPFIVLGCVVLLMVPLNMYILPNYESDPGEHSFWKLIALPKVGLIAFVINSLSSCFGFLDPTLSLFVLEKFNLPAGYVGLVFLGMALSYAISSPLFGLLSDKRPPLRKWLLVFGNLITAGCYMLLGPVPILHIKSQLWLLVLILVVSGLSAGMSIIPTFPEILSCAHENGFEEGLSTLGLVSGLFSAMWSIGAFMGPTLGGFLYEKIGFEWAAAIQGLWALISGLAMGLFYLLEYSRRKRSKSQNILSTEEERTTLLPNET
UniProt P63208, sequence (P63208 whole entry, looked up): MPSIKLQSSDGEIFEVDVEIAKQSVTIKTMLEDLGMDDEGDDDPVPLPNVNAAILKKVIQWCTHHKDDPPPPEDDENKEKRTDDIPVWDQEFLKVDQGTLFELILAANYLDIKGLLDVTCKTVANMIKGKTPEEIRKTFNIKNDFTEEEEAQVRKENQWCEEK
UniProt Q8NBX0, sequence (Q8NBX0 whole entry, looked up): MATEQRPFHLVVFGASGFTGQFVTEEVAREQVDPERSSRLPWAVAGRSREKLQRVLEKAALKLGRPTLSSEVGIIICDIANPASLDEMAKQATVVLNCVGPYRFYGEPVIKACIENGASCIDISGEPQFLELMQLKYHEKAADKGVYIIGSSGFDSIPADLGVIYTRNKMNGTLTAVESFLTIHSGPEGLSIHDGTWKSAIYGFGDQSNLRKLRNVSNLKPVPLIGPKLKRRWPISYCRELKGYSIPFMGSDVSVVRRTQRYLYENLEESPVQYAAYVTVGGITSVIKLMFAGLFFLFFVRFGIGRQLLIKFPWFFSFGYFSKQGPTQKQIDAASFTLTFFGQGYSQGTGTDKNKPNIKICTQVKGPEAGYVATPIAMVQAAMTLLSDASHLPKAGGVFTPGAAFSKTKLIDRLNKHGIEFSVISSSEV
UniProt Q9HB90, sequence (Q9HB90 whole entry, looked up): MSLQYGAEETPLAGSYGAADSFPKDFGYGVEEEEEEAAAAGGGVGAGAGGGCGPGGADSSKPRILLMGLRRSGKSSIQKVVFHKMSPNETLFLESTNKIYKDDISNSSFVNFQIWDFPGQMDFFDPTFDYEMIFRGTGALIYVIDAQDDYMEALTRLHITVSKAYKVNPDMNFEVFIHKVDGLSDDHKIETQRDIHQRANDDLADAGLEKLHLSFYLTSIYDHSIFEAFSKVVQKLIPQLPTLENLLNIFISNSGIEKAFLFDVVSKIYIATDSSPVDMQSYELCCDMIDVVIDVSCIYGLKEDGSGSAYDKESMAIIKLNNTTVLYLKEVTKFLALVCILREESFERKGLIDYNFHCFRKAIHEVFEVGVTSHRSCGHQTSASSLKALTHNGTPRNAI

Row | Target | log2 fold change [1] | log2 fold change (filanesib) | log2 fold change (zotarolimus) | log2 fold change (idasanutlin) | log2 fold change (alisertib) | log2 fold change [2] | log2 fold change (gefitinib) | log2 fold change [3] | log2 fold change (lapatinib) | log2 fold change (pictilisib)
1 | SDHAF2 (UniProt Q9NX18) | 0.063 | -0.03 | 0.068 | -0.085 | 0.02 | -0.163 | 0.09 | 0.102 | -0.013 | 0.091
2 | RDH13 (UniProt Q8NBN7) | 0.056 | -0.135 | 0.072 | -0.019 | -0.005 | -0.064 | 0.018 | 0.084 | 0 | 0.042
3 | RMC1 (UniProt Q96DM3) | -0.002 | -0.058 | -0.015 | -0.047 | -0.059 | -0.006 | 0.045 | 0.044 | -0.029 | -0.105
4 | RAP1GDS1 isoform 5 (UniProt P52306) | -0.026 | -0.019 | 0.022 | -0.023 | -0.041 | -0.025 | 0.066 | -0.072 | 0.091 | 0.015
5 | RABGAP1L isoform 5 (UniProt Q5R372) | 0.117 | 0.108 | -0.008 | 0.05 | -0.071 | 0.065 | -0.097 | 0.007 | -0.027 | –
6 | SEPTIN5 (UniProt Q99719) | 0.034 | -0.003 | 0.013 | -0.067 | -0.044 | 0 | 0.006 | 0.02 | -0.035 | 0.08
7 | RETSAT (UniProt Q6NUM9) | 0.051 | 0.109 | 0.094 | -0.077 | 0.067 | 0.064 | 0.052 | -0.093 | 0.192 | 0.074
8 | RPS19 (UniProt P39019) | 0 | 0.102 | -0.015 | 0.113 | -0.114 | -0.024 | -0.049 | -0.12 | 0.059 | -0.137
9 | SLC18B1 (UniProt Q6NT16) | 0.072 | -0.094 | -0.068 | 0.083 | 0.022 | 0.058 | 0.01 | 0.087 | -0.061 | 0.067
10 | SEC31A (UniProt O94979) | 0.01 | 0.063 | 0.029 | -0.039 | 0.006 | 0.211 | 0.008 | -0.01 | -0.036 | -0.002
11 | RRAGC (UniProt Q9HB90) | -0.028 | -0.095 | -0.009 | -0.065 | -0.003 | 0.011 | -0.01 | 0.057 | -0.01 | 0.066
12 | SCCPDH (UniProt Q8NBX0) | 0.436 (active) | 0.139 | 0.349 | 0.025 | -0.058 | -0.026 | -0.016 | 0.076 | 0.015 | 0.135
13 | SASH1 (UniProt O94885) | -0.059 | -0.074 | -0.04 | -0.05 | 0.009 | -0.161 | 0.015 | -0.015 | -0.013 | 0.073
14 | SDHC (UniProt Q99643) | 0.088 | 0.088 | 0.094 | -0.238 | 0.023 | -0.107 | 0.042 | 0.04 | -0.081 | -0.006
15 | RUFY3 isoform 3 (UniProt Q7L099) | -0.06 | 0.053 | 0.003 | -0.108 | 0.155 | 0.045 | 0.08 | -0.122 | -0.01 | 0.018
16 | RBM12 (UniProt Q9NTZ6) | 0.112 | -0.033 | 0.021 | -0.039 | 0.023 | -0.014 | 0.032 | 0.023 | -0.012 | -0.019
17 | RPS15 (UniProt P62841) | 0.086 | 0.192 | -0.082 | 0.049 | -0.107 | 0.027 | 0.008 | -0.147 | -0.01 | -0.054
18 | RRP12 (UniProt Q5JTH9) | -0.03 | 0.288 | -0.046 | 0.032 | 0.204 | 0.222 | -0.104 | -0.222 | -0.128 | 0.032
19 | RPL31 (UniProt P62899) | -0.084 | 0.277 | -0.013 | 0.151 | -0.118 | -0.013 | -0.075 | -0.25 | 0.103 | -0.092
20 | SCG3 (UniProt Q8WXD2) | 0.002 | -0.001 | -0.044 | -0.056 | 0.128 | -0.082 | 0.089 | -0.236 | 0.07 | -0.086
21 | SKP1 (UniProt P63208) | 0.209 | -0.095 | 0.09 | 0.027 | -0.005 | -0.099 | 0.001 | -0.008 | 0.01 | -0.121
22 | RBM25 (UniProt P49756) | 0.285 (active) | 0.112 | 0.022 | 0.022 | -0.044 | -0.035 | 0.001 | 0.043 | -0.024 | 0.052
23 | SH3GL1 (UniProt Q99961) | 0.046 | -0.047 | 0.062 | 0 | 0.012 | 0 | -0.029 | -0.048 | -0.008 | -0.005
24 | RTN4IP1 (UniProt Q8WWV3) | 0.206 | -0.081 | 0.097 | 1.17 (active) | -0.22 | -0.013 | 0.125 | 0.256 | 0.003 | -0.003
25 | RBM26 isoform 2 (UniProt Q5T8P6) | 0.086 | -0.071 | 0.03 | -0.025 | 0.093 | -0.045 | 0.064 | 0.009 | 0.034 | 0.059
26 | RBM8A (UniProt Q9Y5S9) | -0.061 | 0.028 | -0.018 | -0.01 | -0.024 | 0.094 | 0.038 | -0.029 | -0.028 | -0.013
27 | RABGAP1L isoform 3 (UniProt Q5R372) | -0.108 | -0.026 | -0.006 | -0.05 | -0.008 | -0.025 | 0.035 | 0.033 | 0.012 | -0.066
28 | SAAL1 (UniProt Q96ER3) | -0.179 | -0.032 | 0.016 | -0.11 | -0.067 | 0.214 | -0.055 | 0.018 | -0.002 | -0.018
29 | RBM22 (UniProt Q9NW64) | -0.105 | 0.096 | 0 | 0.056 | -0.002 | 0.021 | -0.058 | 0.083 | 0.036 | -0.031
30 | RRAS2 isoform 4 (UniProt P62070) | 0.004 | 0.059 | -0.025 | 0.016 | -0.099 | 0.075 | 0.061 | 0.093 | 0.017 | 0.05
